Structures are written as SMILES. About 1,400 (93%) of roughly 1,500 compounds were called active. No stated cut-off is given here; in the data, active means inhibition above about 9.5%; inactive means the rest. The set was probably picked from earlier hits. Not all results are given here.

A short description of the assay: PGV04 antibody small-molecule binding – biochemical, TR-FRET, distinct HIV envelope site, counter-screen for PG9 antibody binder project (AID 651604). The note with it: TR-FRET PGV04 antibody-gp120 binding, at 6.7 µM, stronger effect = higher value. In general terms: In TR-FRET formats the signal depends on donor and acceptor labels being close together.
As a reminder, the inhibition is the relative decrease from the control value, in per cent. Turning to `N#CC1=C(N)Oc2c(c(=O)oc3ccccc23)C1c1ccccc1OC(=O)c1cccs1` (configuration not stated), the inhibition is 28% (active). As for `CCN(CC)C(=O)c1ccc(NC(=O)c2sccc2-c2ccccc2)cc1`, the inhibition is 25.4% (active).

(Values after PubChem BioAssay AID651604 (The Scripps Research Institute Molecular Screening Center, 2012).)
